Measured values reported in the antibiotic and cytotoxicity screens of Wong et al. (2023).
The whole screen tested about 39,000 compounds, of which about 1,500 (3.8%) were called active. The list comes from a sample in which actives are over-represented; it also holds similar structures and randomly drawn compounds.

What follows are compounds tested on HSkMC (human skeletal muscle cells) (assay: cytotoxicity call (relative viability < 0.9)). Settings: 10 µM.

| SMILES | cytotoxicity call |
| --- | --- |
| COc1ccc(NC(=O)Nc2ccc3c(c2)C(=O)N([C@@H](C)CO)C[C@@H](C)[C@@H](CN(C)CC2CCCCC2)OCCCC[C@@H](C)O3)cc1 | inactive |
| Cc1cc(OCCCS(C)(=O)=O)cc(C)c1-c1cccc(COc2ccc3c(c2)OC[C@H]3CC(=O)O)c1 | active |
| O=C(/C=C/c1ccc(O)c(O)c1)O[C@H]1[C@H](O)C[C@](OC(=O)/C=C/c2ccc(O)c(O)c2)(C(=O)O)C[C@H]1O | inactive |
| COc1cc(O)cc(OC)c1O[C@@H]1O[C@H](CO)[C@@H](O)[C@H](O)[C@H]1O | inactive |
| C[C@@H]1CN([C@H](C)CO)C(=O)c2cc(C#CCN(C)C)cnc2O[C@@H]1CN(C)C(=O)c1ccc2c(c1)OCO2 | inactive |
| C[C@@H]1CN([C@H](C)CO)C(=O)Cc2cc(NC(=O)CCCCCC(=O)Nc3ccccc3N)ccc2O[C@@H]1CN(C)CC1CCCCC1 | active |
| C[C@@H]1CN([C@@H](C)CO)C(=O)c2cc(NC(=O)Nc3ccc(F)cc3)ccc2O[C@@H](C)CCCCO[C@@H]1CN(C)Cc1ccc(C(=O)O)cc1 | inactive |
| CO[C@H]1CN(C)C(=O)c2cc(NC(=O)Nc3cccc(Cl)c3)ccc2OC[C@@H](C)N(C(=O)Nc2c(C)noc2C)C[C@H]1C | inactive |
| C[C@H]1CN([C@@H](C)CO)S(=O)(=O)c2ccc(C#CC3(O)CCCC3)cc2O[C@@H]1CN(C)C(=O)Cc1ccncc1 | inactive |
| COc1ccc(NC(=O)N(C)C[C@H]2OCCCC[C@H](C)Oc3ccc(NC(=O)Nc4ccc(F)cc4)cc3C(=O)N([C@H](C)CO)C[C@@H]2C)cc1 | inactive |
| Cc1cc([N+](=O)[O-])nn1CC(=O)N1CCOCC1 | inactive |
| CCNC(=O)c1cc2c(c(-c3cccc(-c4cccc(F)c4)c3)n1)[C@H](CCO)N([S@@](=O)C(C)(C)C)C2 | inactive |
| C[C@H]1CCCCO[C@@H](CN(C)C(=O)c2ccccc2)[C@@H](C)CN([C@@H](C)CO)C(=O)c2cc(NC(=O)Nc3ccc(C(F)(F)F)cc3)ccc2O1 | inactive |
| C[C@H](CO)N1C[C@H](C)[C@H](CN(C)CC2CCCCC2)OCCCC[C@H](C)Oc2ccc(NC(=O)Nc3ccccc3)cc2C1=O | active |
| C=CCN1C(=O)[C@]2(O[C@H](CCn3cc([C@H](O)c4ccccc4)nn3)[C@@H]([Si](C)(C)c3ccc(OC)cc3)[C@@H]2C)c2cc(N3C(=O)c4cccc5cccc3c45)ccc21 | inactive |
| CC(C)NC(=O)Nc1ccc2c(c1)CC(=O)N([C@@H](C)CO)C[C@@H](C)[C@@H](CN(C)Cc1ccc(Oc3ccccc3)cc1)O2 | inactive |
| CC(C)NC(=O)N(C)C[C@H]1Oc2c(NS(=O)(=O)c3ccccc3)cccc2C(=O)N([C@@H](C)CO)C[C@@H]1C | inactive |
| NC[C@](O)(c1cccs1)C1CC1 | inactive |
| COc1cccc(S(=O)(=O)N(C)C[C@@H]2OCc3cn(nn3)CCCC(=O)N([C@H](C)CO)C[C@@H]2C)c1 | inactive |
| C[C@@H]1CN([C@@H](C)CO)C(=O)c2cc(NS(=O)(=O)c3ccc(Cl)cc3)ccc2O[C@@H](C)CCCCO[C@H]1CN(C)C(=O)c1ccncc1 | inactive |
| C[C@@H]1CN([C@@H](C)CO)C(=O)c2cccc(NC(=O)Nc3ccc(C(F)(F)F)cc3)c2O[C@@H]1CN(C)Cc1ccc(Oc2ccccc2)cc1 | active |
| CCCC#Cc1ccc2c(c1)O[C@@H](CN(C)Cc1ccc3c(c1)OCO3)[C@@H](C)CN([C@@H](C)CO)S2(=O)=O | inactive |
| C[C@H]1CN([C@@H](C)CO)C(=O)Cc2cc(NC(=O)Cc3ccccc3)ccc2O[C@@H]1CN(C)Cc1ccc(C(F)(F)F)cc1 | active |

| SMILES | cytotoxicity call |
| --- | --- |
| C[C@@H]1CCCCO[C@@H](CN(C)Cc2ccc(C(F)(F)F)cc2)[C@@H](C)CN([C@H](C)CO)C(=O)c2cc(NS(=O)(=O)c3ccccc3)ccc2O1 | inactive |
| C[C@@H]1O[C@@H](O[C@H]2[C@H](Oc3cc(O)c4c(c3)O[C@H](c3ccc(O)cc3)CC4=O)O[C@H](CO)[C@@H](O)[C@@H]2O)[C@H](O)[C@H](O)[C@H]1O | inactive |
| Cc1ccc(S(=O)(=O)N(C)C[C@H]2Oc3c(NC(=O)Nc4ccc(C(F)(F)F)cc4)cccc3C(=O)N([C@H](C)CO)C[C@H]2C)cc1 | active |
| C[C@@H]1CCCCO[C@H](CN(C)C(=O)Nc2ccc(F)cc2)[C@@H](C)CN([C@@H](C)CO)C(=O)c2cc(NC(=O)Nc3ccccc3)ccc2O1 | inactive |
| Cc1cc(O[C@@H](CCC(F)(F)F)c2ccc(C(=O)NCCC(=O)O)cc2)cc(C)c1-c1ccc(C(C)(C)C)cc1 | active |
| C[C@H]1CN([C@@H](C)CO)C(=O)Cc2cc(NC(=O)C3CCCCC3)ccc2O[C@H]1CN(C)Cc1ccc(Cl)c(Cl)c1 | inactive |
| COc1ccc(CN(C)C[C@@H]2OCCCC[C@@H](C)Oc3ccc(NC(=O)Nc4ccc(C(F)(F)F)cc4)cc3C(=O)N([C@H](C)CO)C[C@H]2C)cc1 | active |
| Cc1ccc(S(=O)(=O)N(C)C[C@@H]2OCCCC[C@H](C)Oc3ccc(NC(=O)Cc4ccccc4)cc3C(=O)N([C@@H](C)CO)C[C@H]2C)cc1 | inactive |
| C[C@H](CO)N1C[C@H](C)[C@H](CN(C)C(=O)NC2CCCCC2)Oc2c(NC(=O)Nc3ccc(C(F)(F)F)cc3)cccc2C1=O | inactive |
| Cc1c(-c2ccc(C(N)=O)c3[nH]c4cc(C(C)(C)O)ccc4c23)cccc1-n1cnc2ccccc2c1=O | active |
| COC(=O)COc1nsnc1N1CCOCC1 | inactive |
| C[C@@H]1CN([C@H](C)CO)C(=O)c2cccc(NC(=O)c3nc4ccccc4s3)c2O[C@H]1CN(C)C(=O)Nc1cccc2ccccc12 | inactive |
| CC(C)(C)c1cccc(N)c1 | inactive |
| C[C@@H]1CN([C@@H](C)CO)C(=O)c2cccc(NC(=O)Nc3ccc(C(F)(F)F)cc3)c2O[C@@H]1CN(C)S(=O)(=O)c1ccc(Cl)cc1 | inactive |
| Cc1ccc(S(=O)(=O)Nc2ccc3c(c2)C(=O)N([C@@H](C)CO)C[C@@H](C)[C@@H](CN(C)Cc2ccc(C(F)(F)F)cc2)OCCCC[C@H](C)O3)cc1 | inactive |
| Cc1n[nH]c(NCc2ccco2)nc1=O | inactive |
| C[C@@H](O[C@H]1OCCN(Cc2n[nH]nc2CN(C)C)[C@H]1c1ccc(F)cc1)c1cc(C(F)(F)F)cc(C(F)(F)F)c1 | inactive |
| COc1ccc(S(=O)(=O)Nc2ccc3c(c2)C(=O)N([C@H](C)CO)C[C@@H](C)[C@@H](CN(C)Cc2ccc(Cl)c(Cl)c2)O3)cc1 | inactive |
| COc1ccc(NC(=O)Nc2ccc3c(c2)[C@H]2C[C@H](CC(=O)N4CCN(C)CC4)O[C@@H](CO)[C@H]2O3)cc1 | inactive |
| C[C@H](CO)N1C[C@H](C)[C@@H](CN(C)C(=O)Nc2ccc(-c3ccccc3)cc2)OCc2ccccc2-c2ccccc2C1=O | inactive |
| COc1cc(C)c(C(=O)Oc2cc(C)c(C(=O)O)c(O)c2)c(O)c1 | inactive |
| C[C@H](CO)N1C[C@H](C)[C@@H](CN(C)C(=O)c2ccccc2)OCCCC[C@H](C)Oc2ccc(NC(=O)Nc3ccccc3)cc2C1=O | inactive |
| COc1ccc(CN(C)C[C@@H]2OCCCC[C@@H](C)Oc3ccc(NC(=O)Nc4cccc5ccccc45)cc3C(=O)N([C@H](C)CO)C[C@@H]2C)cc1 | inactive |

| SMILES | cytotoxicity call |
| --- | --- |
| C[C@H](CO)N1C[C@H](C)[C@@H](CN(C)S(=O)(=O)c2ccc(Cl)cc2)OCCCC[C@H](C)Oc2ccc(NS(=O)(=O)c3ccccc3)cc2C1=O | inactive |
| C[C@H](CO)N1C[C@H](C)[C@H](CN(C)Cc2ccc(Cl)c(Cl)c2)Oc2ccc(NC(=O)Nc3ccc4c(c3)OCO4)cc2CC1=O | active |
| COCCNC(=O)C[C@@H]1CC[C@H]2[C@@H](COC[C@@H](O)CN2C(=O)Nc2ccc3c(c2)OCO3)O1 | inactive |
| C[C@H](CO)N1C[C@H](C)[C@@H](CN(C)C(=O)Nc2ccccc2)Oc2ccc(NS(C)(=O)=O)cc2C1=O | inactive |
| O=C(C[C@@H]1CC[C@H]2[C@@H](COC[C@@H](O)CN2C(=O)Nc2cccc(F)c2)O1)NCCCN1CCOCC1 | inactive |
| C[C@@H]1CN([C@H](C)CO)C(=O)Cc2cc(NC(=O)Cc3cn(C)c4ccccc34)ccc2O[C@H]1CN(C)Cc1ccc(C(F)(F)F)cc1 | inactive |
| CCC(CCC(C)C1CCC2C3CC=C4CC(O)CCC4(C)C3CCC12C)C(C)C (stereo not drawn) [beta-SITOSTEROL ] | inactive |
| C[C@H]1CN([C@@H](C)CO)C(=O)Cc2cc(NS(=O)(=O)c3cn(C)cn3)ccc2O[C@H]1CN(C)S(=O)(=O)c1ccc(Cl)cc1 | inactive |
| C[C@@H]1CN([C@H](C)CO)C(=O)Cc2cc(NC(=O)Nc3ccc(C(F)(F)F)cc3)ccc2O[C@H]1CN(C)Cc1ccc(C(F)(F)F)cc1 | active |
| CCCC#Cc1cnc2c(c1)C(=O)N([C@@H](C)CO)C[C@H](C)[C@H](CN(C)C(=O)c1ccc3c(c1)OCO3)O2 | inactive |
| COC1C(O)CC(=O)OC(C)CC=CC=CC(O)C(C)CC(CC=O)C1OC1OC(C)C(OC2CC(C)(O)C(OC(=O)CC(C)C)C(C)O2)C(N(C)C)C1O (stereo not drawn) [KITASAMYCINS [A1 shown] ] | inactive |
| CC(C)(C)c1ccc(C(O)CCCN2CCC(C(O)(c3ccccc3)c3ccccc3)CC2)cc1 (stereo not drawn) | active |
| CN1C(=O)c2cc(NC(=O)C3CCOCC3)ccc2OC[C@@H]2O[C@H](CC(=O)NCc3ccccc3F)CC[C@@H]21 | inactive |
| CC(C)CCC[C@@H](C)[C@H]1CC[C@H]2[C@@H]3C[C@@H](O)[C@@]4(O)C[C@@H](O)CC[C@]4(C)[C@H]3CC[C@]12C [CHOLESTAN-3beta,5alpha,6beta-TRIOL ] | active |
| CCCCCCO[C@@H](C)c1cccc(-c2csc(NC(=O)c3cc(Cl)c(/C=C(\C)C(=O)O)c(Cl)c3)n2)c1OC | active |
| C[C@H]1CN([C@@H](C)CO)C(=O)c2cc(NC(=O)Nc3cccc4ccccc34)ccc2O[C@@H]1CN(C)Cc1ccc(-c2ccccc2)cc1 | active |
| C[C@@H]1CN([C@H](C)CO)C(=O)c2cc(NS(=O)(=O)c3ccccc3)ccc2O[C@@H](C)CCCCO[C@@H]1CN(C)Cc1ccccc1 | inactive |
| CC(C)(C)NC(=O)C[n+]1cccc(/C=N/O)c1 | inactive |
| C[C@@H]1CN([C@H](C)CO)C(=O)c2cc(NS(=O)(=O)c3ccccc3)ccc2O[C@@H](C)CCCCO[C@@H]1CN(C)Cc1ccc(Cl)c(Cl)c1 | active |
| CC(C)NC(=O)N(C)C[C@@H]1OCCCC[C@@H](C)Oc2ccc(NC(=O)C3CCCCC3)cc2C(=O)N([C@@H](C)CO)C[C@@H]1C | inactive |
| C[C@@H]1CN([C@@H](C)CO)C(=O)Cc2cc(NC(=O)Nc3ccc4c(c3)OCO4)ccc2O[C@H]1CN(C)Cc1ccc(Oc2ccccc2)cc1 | inactive |
